PTEN del growth = growth suppressors of cells with PTEN tumor suppressor deletion. HCT116 PTEN-null viability, CellTiter-Glo, 60 h; hits give low values. viability, % at 10 µM. 1.2% of 140,000 active;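 active = viability at or below a set limit, 4 SD under the median of all tested compounds, cut at about 3.7% in these data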;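 also: PTEN knockout HCT116 line with beta catenin targeted HCT116 as companion control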
L major viab = reduces viability of Leishmania major promastigotes | resazurin fluorescence viability | inhibition, % at 10 µM | 9% of 200,000 active | AID 1063; in the data active = inhibition above about 50%;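 also: promastigotes grown with compound for 44 hours at 28 °C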
Insulin prom up = MIN6 insulin promoter up-regulation; MIN6 insulin promoter-GFP reporter, high-content imaging; hits give high values; z-score at 5 µM; 0.3% of 190,000 active;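 active = z-score above 3 at 5 µM with at least 500 cells counted in the well; inconclusive = wells under 500 cells, flagged as cytotoxic or low count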
Autophagy HCS = modulators of autophagy. MEF GFP-LC3 puncta imaging; test concentration mostly 10 µM. calls only at 10 µM (by protocol). 0.98% of 190,000 active. AID 463193;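 active = percentage of spot-positive cells more than 3 SD above its plate mean, without a fluorescence outlier flag or 80% toxicity; inconclusive = no clear call, values can overlap the other calls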;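 also: spot-positive cell cutoff set from DMSO-treated cells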
bCat KO growth = beta-catenin-lacking colon tumor cell growth suppression | HCT116 beta-catenin knockout viability, CellTiter-Glo, 60 h; hits give low values | viability, % at 10 µM | 1.5% of 140,000 active | AID 818;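 active = viability at or under a set limit, the compound median less 4 SD, cut at about 6% in these data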;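 also: 0% = Hyamine 1622 control at 20 µM and 100% = untreated cell control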
Insulin prom inh = TRM-6 insulin promoter activity inhibition. TRM-6 cells (human fetal islet line), insulin promoter-eGFP reporter, imaging; reporter expression induced with tamoxifen. inhibition, % at 2 µM. 0.9% of 130,000 active. AID 1273;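 active = inhibition above the mean plus 3 SD, with well images judged a real hit on visual review, cut at about 60% in these data, passing the limit was not always enough; inconclusive = inhibition over the cutoff but images rejected on review; inactive = inhibition not above the cutoff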
Starred values were filed as active, the others as inactive. The list is not random: actives were taken first. Their share in the collection is about 9.6%.

How did CCCCC(=O)NC(c1ccccc1Cl)c1c(O)ccc2ccccc12 (stereo unspecified) do in these assays?
PTEN del growth: 63; L major viab: 99*; Insulin prom up: -0.08; Autophagy HCS: inactive; bCat KO growth: 77; Insulin prom inh: 16

What do the screens show for `CS(=O)(=O)N1CCC(C(=O)NCCN2CCN(Cc3ccccc3)CC2)CC1`?
PTEN del growth: 101; L major viab: -5; Insulin prom up: 0.95; Autophagy HCS: inactive; bCat KO growth: 89

Results for COc1cc(CNC(C)(C)CO)cc(Br)c1OCc1ccccc1 ?
L major viab: 80*; Autophagy HCS: inactive

How did Cc1cc(C(=O)CSc2cccc[n+]2[O-])c(C)n1-c1ccccc1 do in these assays?
L major viab: 2; Insulin prom up: -0.22; Autophagy HCS: inactive; Insulin prom inh: 32

What do the screens show for `CN(CC(=O)Nc1ccc(C(N)=O)cc1)CC(=O)Nc1ccccc1Cl`?
PTEN del growth: 96; L major viab: 51*; Insulin prom up: 0.4; Autophagy HCS: inactive; bCat KO growth: 95; Insulin prom inh: 35

What do the screens show for `Cc1ccccc1NC(=S)N(Cc1ccccn1)Cc1ccccc1Cl`?
L major viab: 40; Insulin prom up: -0.29; Autophagy HCS: inactive

Results for O=C(COc1ncnc2c(Cl)cc(Cl)cc12)NCCC1=CCCCC1 ?
PTEN del growth: 90; L major viab: 100*; Insulin prom up: -0.06; Autophagy HCS: inactive; bCat KO growth: 97; Insulin prom inh: -19

What do the screens show for `O=C(C1=C[C@H](C2CCCCC2)C[C@H](OCCCCO)O1)N1CCN(Cc2ccc3c(c2)OCO3)CC1`?
L major viab: 97*; Insulin prom up: -0.77; Autophagy HCS: inactive

What do the screens show for `Cc1ccc(CN2CCN(/N=C/c3ccc(C(=O)O)cc3)CC2)cc1`?
PTEN del growth: 84; L major viab: 43; Insulin prom up: 2.4; Autophagy HCS: inactive; bCat KO growth: 94; Insulin prom inh: 46

Results for CC(=O)c1sc(Nc2ccc(C)cc2)nc1C ?
L major viab: -4; Insulin prom up: 0.46; Autophagy HCS: inactive; Insulin prom inh: -49

What do the screens show for `CCOc1ccc(-c2nnc(SCC(=O)Nc3ccc4c(c3)c3ccccc3n4CC)n2N)cc1`?
PTEN del growth: 5; L major viab: -1; Insulin prom up: 0.02; Autophagy HCS: inactive; bCat KO growth: 3.9*; Insulin prom inh: -21

Results for CC1CCN(c2nc3ccc(C(=O)N4CCN(Cc5ccc6c(c5)OCO6)CC4)cc3s2)CC1 ?
PTEN del growth: 43; L major viab: 92*; Insulin prom up: -1.4; Autophagy HCS: inactive; bCat KO growth: 32

How did CC12CCC(C(=O)Nc3c(Cl)cccc3Cl)(C(Br)C1=O)C2(C)C (stereo unspecified) do in these assays?
PTEN del growth: 102; L major viab: -6; Insulin prom up: -0.06; Autophagy HCS: inactive; bCat KO growth: 103; Insulin prom inh: -75

What do the screens show for `CCOC(=O)C1(Cc2ccccc2C(F)(F)F)CCN(C2CCSC2)CC1` (stereo unspecified)?
L major viab: 52*; Insulin prom up: -0.24; Autophagy HCS: inactive

How did CCOc1ccc(C2=Nn3c(nnc3-c3cccnc3)SC2)cc1 do in these assays?
PTEN del growth: 87; L major viab: 7; Insulin prom up: -0.65; Autophagy HCS: inactive; bCat KO growth: 78; Insulin prom inh: -22

Results for CCN(CC)S(=O)(=O)c1ccc(C)c(C(=O)Oc2cccc(-c3cnc4ccccc4n3)c2)c1 ?
PTEN del growth: 69; L major viab: 0; Insulin prom up: 0.01; Autophagy HCS: inactive; bCat KO growth: 68; Insulin prom inh: 38

Results for CC1CCN(C(=S)Nc2ccc(SC(F)F)cc2)CC1 ?
PTEN del growth: 91; L major viab: 72*; Insulin prom up: 0.22; Autophagy HCS: inactive; bCat KO growth: 90; Insulin prom inh: 24

Results for O=C(CSc1ncn[nH]1)NCc1ccccc1 ?
PTEN del growth: 105; L major viab: 2; Insulin prom up: 5.4*; Autophagy HCS: inactive; bCat KO growth: 89; Insulin prom inh: -8

How did CSc1cccc(CN2CCN(CCC(C)C)C(CCO)C2)c1 (stereo unspecified) do in these assays?
L major viab: 79*; Insulin prom up: -0.17; Autophagy HCS: inactive

How did Cc1cc(C(=O)Cn2ncc(Cl)c(Cl)c2=O)c(C)n1CC(F)(F)F do in these assays?
PTEN del growth: 0.8*; L major viab: 63*; Insulin prom up: -2.9; Autophagy HCS: inactive; bCat KO growth: 0.5*

Results for O=C(c1ccccc1Cl)N(Cc1ccc(Br)cc1)N1C(=O)CCCC1=O ?
L major viab: -4; Insulin prom up: 0.16; Autophagy HCS: inactive

How did CC1=CC(C)C(C(=O)O)C(C(=O)Nc2cccnc2)C1 (stereo unspecified) do in these assays?
L major viab: -7; Autophagy HCS: inactive

How did O=S(=O)(NC1c2cccc3cccc(c23)C1N1CCNCC1)c1ccc(Cl)cc1 (stereo unspecified) do in these assays?
L major viab: 100*; Insulin prom up: 0.08; Autophagy HCS: inactive; Insulin prom inh: 13

How did Cc1ccc(C(=O)CSc2nnnn2-c2ccccc2)o1 do in these assays?
L major viab: -1; Insulin prom up: -0.26; Autophagy HCS: inactive

How did CCN(CC)C(=O)CN(c1cc2c(cc1OC)oc1ccccc12)S(=O)(=O)c1ccc(C)cc1 do in these assays?
PTEN del growth: 87; L major viab: 69*; Insulin prom up: 0.02; Autophagy HCS: inactive; bCat KO growth: 85; Insulin prom inh: 13

What do the screens show for `C/C(=N\NC(=O)c1cc(C(C)(C)C)[nH]n1)C12CC3CC(CC(C3)C1)C2`?
L major viab: 2; Autophagy HCS: active

What do the screens show for `COc1cc(CNCCO)cc(Cl)c1OCc1ccccc1Cl`?
L major viab: 99*; Insulin prom up: -0.92; Autophagy HCS: inactive

What do the screens show for `CCc1cccc2c(SCC(=O)NCC3CCCO3)nc(-c3ccc(F)cc3)nc12` (stereo unspecified)?
PTEN del growth: 22; L major viab: 0; Insulin prom up: -0.12; Autophagy HCS: active; bCat KO growth: 22; Insulin prom inh: -16

How did COc1ccccc1-c1nnc(Sc2nc([N+](=O)[O-])nn2C)o1 do in these assays?
PTEN del growth: 2.4*; L major viab: 97*; Autophagy HCS: inactive; bCat KO growth: 2.1*

What do the screens show for `CC#CCN1c2ccccc2[C@]23C[C@@H](C(=O)OC)N(C(=O)C4CCC4)C2=NC(C(=O)OC)=C(C(=O)OC)[C@H]13`?
Insulin prom up: -1.1

What do the screens show for `CC1=Nn2c(nnc2-c2n[nH]c3c2CCC3)SC1`?
PTEN del growth: 103; L major viab: 5; Insulin prom up: -0.95; Autophagy HCS: inactive; bCat KO growth: 101

What do the screens show for `CCOCCCNCc1ccc(Cl)cc1`?
PTEN del growth: 92; L major viab: 69*; Insulin prom up: 0.98; Autophagy HCS: inactive; bCat KO growth: 93; Insulin prom inh: -4

How did CCOC(=O)c1c(C)oc2c1c(C(c1cccnc1)N1CCOCC1)c(O)c1ccccc12 (stereo unspecified) do in these assays?
PTEN del growth: 20; L major viab: 97*; Insulin prom up: 0.96; Autophagy HCS: inactive; bCat KO growth: 24
